The source of these data is PubChem BioAssay (NCATS).

Values joined by “and” are separate entries in the source; they are usually repeats but may differ in a detail not shown here. Identical values can stand only once. Records with an inconclusive call do not appear. Active and inactive are the calls of the source. Calls follow the shape of the dose curve; as a rule, active = well fitted curve in the direction sought with a large enough effect; inconclusive = small, poorly fitted or top-dose-only effect, or another doubt; inactive = no such curve, though single readings can be large; an effect the other way counts as inactive or inconclusive.

Experiment [1] relates to Zika virus NS2B-NS3 protease. The experiment can be described thus: Primary screen GU AMC qHTS for Zika virus inhibitors (AID 1347154). Also: nearly all actives have a fitted effect of over 70% in size. Also: potency is read from the fitted curve at half-maximal effect. The note with it: Zika NS2B-NS3 unlinked protease, AMC fluorogenic substrate; series mostly up to 54.1 µM. In short, it runs like this: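 Unlinked Zika NS2B hydrophilic domain–NS3 protease complex at 25 nM in 10 mM Tris-HCl pH 8.0, 0.01% Tween 20, with an AMC peptide substrate. Fluorescence change (340/450 nm) over 15 min at room temperature, normalized to controls, fitted to 4-parameter Hill.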
(Quantitative high-throughput screening tests each substance at several concentrations.)

Experiment [2] is described as follows: qHTS to identify inhibitors of the type 1 interferon - major histocompatibility complex class I in skeletal muscle: primary screen against the NCATS Pharmaceutical Collection (AID 1347407).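 Also: luminescence of HiBiT knocked into endogenous HLA-B as interferon-induced MHC class I level.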 Also: potency is read from the fitted curve at half-maximal effect. The note with it: human skeletal muscle cells, IFN-b-induced MHC-I HiBiT luminescence, 24 h; series mostly up to 45.9 µM. Put shortly: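 Compounds […] were added to CRISPR-engineered HLA-B-HiBiT C25cl48 human myoblasts with 4.0 ng/ml IFN-beta. After 24 hrs at 37 C, cells were lysed and HiBiT luminescence measured.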

The target of experiment [3] is Protein phosphatase 1D (Homo sapiens) (UniProt O15297). The experiment can be described thus: RapidFire Mass Spectrometry qHTS Assay for Modulators of WT P53-Induced Phosphatase 1 (WIP1) (AID 1347424). The note with it: WIP1 dephosphorylation of phosphopeptide, RapidFire MS; series mostly up to 63 µM. Put shortly:
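RapidFire MS readout of dephosphorylated VEPPL-S-QETFS product, with 1 uM isotope-labelled peptide standard. Reaction: 10 nM WIP1, 2 uM phosphopeptide substrate, 5 min, room temperature, after 1 h compound preincubation; stopped with 0.5% formic acid.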

The target is the same in experiment [4]. The experiment can be described thus: Rhodamine-PBP qHTS Assay for Modulators of WT P53-Induced Phosphatase 1 (WIP1) (AID 1347425). The note with it: recombinant WIP1, Rhodamine-PBP phosphate fluorescence, real-time; series mostly up to 57.5 µM. In short, it runs like this: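 Steps: enzyme with Rh-PBP sensor and compounds, room-temperature incubation of 1 hr, baseline read, addition of VEPPL-pS-QETFS (10 uM final), kinetic fluorescence reads at 525/598 nm. Activity equals final minus baseline signal.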

The nature of experiment [5]: Primary qHTS for inhibitors of La Crosse Virus (LACV) - induced cell death in SH-SY5Y cells (AID 1508616).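 Also: top concentration of the series differs between compounds; higher means more rescue of cells from virus-induced death.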 The note with it: SH-SY5Y LACV cytopathicity rescue, ATP luminescence, 6 d; series mostly up to 4.29 µM. Put shortly: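 Rescue of virus-induced death was read as ATPLite luminescence after 6 days at 37C, scaled between DMSO wells with LACV and without virus. Cells were SH-SY5Y, 6000/well, infected at 0.01 MOI after compound addition.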

Experiment [6] can be described thus: Confirmatory screen NINDS Rhodamine qHTS for Zika virus inhibitors (AID 1347161).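 Also: purified Zika NS2B-NS3 protease with linked NS2B cofactor domain and Rhodamine110 peptide substrate; nearly all actives have a fitted effect of over 60% in size.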 The conditions noted are these: purified enzyme assay, Rhodamine110 substrate fluorescence, 15 min; series mostly up to 114 µM. In short, it runs like this:
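In 10 mM Tris-HCl pH 8.0 containing 0.01% Tween 20, linked NS2B-NS3 protease (25 nM final) is exposed to test compounds for 15 min. Cleavage of 1.5 microM Rhodamine110 substrate is tracked by fluorescence over 15 min.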

Experiment [7] can be described thus: Vero cells viability qHTS for Zika virus inhibitors (AID 1347167). The note with it: cytotoxicity counter-screen (Zika); series mostly up to 45.9 µM. Put shortly: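 qHTS titration; 24-48 h compound exposure, 37 degrees C/5% CO2; DMEM, 4% FBS; CellTiter Glo ATP luminescence.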
The nature of experiment [8]: Tertiary RLuc qRT-PCR qHTS assay for Zika virus inhibitors (AID 1347169). Also: top concentration of the series differs between compounds; nearly all actives have a fitted effect of over 55% in size. The note with it: infected Vero cells, reporter luminescence, 48-72 h; series mostly up to 45.9 µM. In short, it runs like this:
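Orthogonal cell-based readout: luminescence measured 1-1.5 hrs after adding live-cell Renilla substrate to Vero cells that had been infected with ZIKV-RLuc (MOI 1-2) post-compound, incubated 48-72 hrs at 37 degrees C.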

Protein phosphatase 1D (Homo sapiens), sequence (O15297 whole entry, looked up): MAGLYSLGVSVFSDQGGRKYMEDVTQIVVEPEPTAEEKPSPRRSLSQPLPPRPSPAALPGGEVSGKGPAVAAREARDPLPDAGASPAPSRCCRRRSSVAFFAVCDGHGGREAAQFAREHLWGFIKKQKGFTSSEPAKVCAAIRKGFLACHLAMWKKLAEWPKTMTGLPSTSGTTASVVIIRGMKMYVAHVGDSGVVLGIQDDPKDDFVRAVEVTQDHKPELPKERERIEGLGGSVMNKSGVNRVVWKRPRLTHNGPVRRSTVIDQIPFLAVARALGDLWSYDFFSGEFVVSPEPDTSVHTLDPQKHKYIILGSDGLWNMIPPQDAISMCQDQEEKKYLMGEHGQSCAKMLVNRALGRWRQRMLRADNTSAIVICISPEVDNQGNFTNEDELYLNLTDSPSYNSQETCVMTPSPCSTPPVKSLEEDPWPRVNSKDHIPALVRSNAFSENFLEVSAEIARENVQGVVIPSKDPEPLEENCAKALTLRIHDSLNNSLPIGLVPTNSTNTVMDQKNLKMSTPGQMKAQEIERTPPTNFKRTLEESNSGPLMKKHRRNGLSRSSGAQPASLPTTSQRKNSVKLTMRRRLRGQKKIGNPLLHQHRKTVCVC

As for `CCC(=O)O[C@]1(C(=O)CCl)[C@@H](C)C[C@H]2[C@@H]3CCC4=CC(=O)C=C[C@]4(C)[C@@]3(F)[C@@H](O)C[C@@]21C`, the Potency result in experiment [1] and in experiment [2] was “inactive” throughout. Besides, the compound was classed as inactive in experiment [3] and in experiment [4].
For the compound `COc1cc(NS(=O)(=O)c2ccc(N)cc2)nc(OC)n1`, the Potency entry in experiment [1] and in experiment [2] was “inactive” throughout. Further, the outcome in experiment [4] was inactive.
For the compound `O=NN(CCCl)C(=O)NC1CCCCC1`, the Potency result in experiment [1] and in experiment [2] was “inactive” in each case. Moreover, the outcome in experiment [4] was inactive.
With `COc1ncnc(NS(=O)(=O)c2ccc(N)cc2)c1OC`, the Potency result in experiment [1], in experiment [2] and in experiment [5] was “inactive” in each case. The result in experiment [4] was inactive.
`NC(=O)c1cccnc1`: the Potency entry in experiment [1] and in experiment [2] was “inactive” throughout. Also, the result in experiment [3] and in experiment [4] was inactive.
As for `O[C@@H](CNC[C@H](O)[C@H]1CCc2cc(F)ccc2O1)[C@@H]1CCc2cc(F)ccc2O1`, the Potency entry in experiment [1] and in experiment [5] was “inactive” each time. Further, in experiment [2], the Potency was 26.4 µM (active). Moreover, the result in experiment [3] and in experiment [4] was inactive.
Regarding `Cc1ccnc2c1NC(=O)c1cccnc1N2C1CC1`, the Potency result in experiment [1], in experiment [2] and in experiment [5] was “inactive” each time. Further, the call in experiment [3] and in experiment [4] was inactive.
With `CC(C)C1CCC(C(=O)N[C@H](Cc2ccccc2)C(=O)O)CC1` (stereo not given in full), the Potency result in experiment [1], in experiment [2] and in experiment [5] was “inactive” in each case. The outcome in experiment [3] and in experiment [4] was inactive.
For `Cn1nnc2c(C(N)=O)ncn2c1=O`, the Potency entry in experiment [1], in experiment [2] and in experiment [5] was “inactive” in each case. In experiment [4], the result was inactive.
`O=c1oc2c(O)c(O)cc3c(=O)oc4c(O)c(O)cc1c4c23`: in experiment [1], the Potency is 496 nM (active) and 1.92 µM (active). In addition, the Potency result in experiment [2] and in experiment [5] was “inactive” throughout. For the same compound, the result in experiment [3] and in experiment [4] was inactive.
With `S=P(N1CC1)(N1CC1)N1CC1`, the Potency result in experiment [1], in experiment [2] and in experiment [5] was “inactive” throughout. Moreover, in experiment [3], the compound was called inactive.
Consider `CN1CCN(c2c(F)cc3c(=O)c(C(=O)O)cn4c3c2OCN4C)CC1`, for which the Potency entry in experiment [1], in experiment [2] and in experiment [5] was “inactive” in each case. The call in experiment [3] and in experiment [4] was inactive.
On to `C[C@@H]1CN(c2c(F)c(N)c3c(=O)c(C(=O)O)cn(C4CC4)c3c2F)C[C@H](C)N1`, for which the Potency result in experiment [1], in experiment [2] and in experiment [5] was “inactive” each time. Also, the outcome in experiment [3] and in experiment [4] was inactive.
In the case of `COc1nc(N)nc2c1ncn2[C@@H]1O[C@H](CO)[C@@H](O)[C@@H]1O`, the Potency result in experiment [1] and in experiment [2] was “inactive” in each case. Moreover, the result in experiment [3] and in experiment [4] was inactive.
As to `CCCCCCNC(=O)n1cc(F)c(=O)[nH]c1=O`, the Potency result in experiment [1], in experiment [2] and in experiment [5] was “inactive” in each case. Besides, the compound was classed as inactive in experiment [3] and in experiment [4].
Consider `C[C@@H]1C[C@H]2[C@@H]3CCC4=CC(=O)C=C[C@]4(C)[C@@]3(Cl)[C@@H](O)C[C@]2(C)[C@@]1(OC(=O)c1ccco1)C(=O)CCl`, for which the Potency result in experiment [1] and in experiment [2] was “inactive” throughout. In addition, in experiment [4], the outcome was inactive.
As to `CS(=O)(=O)c1ccc([C@@H](O)[C@@H](CO)NC(=O)C(Cl)Cl)cc1`, the Potency entry in experiment [1], in experiment [2] and in experiment [5] was “inactive” throughout. Moreover, the compound was called inactive in experiment [3] and in experiment [4].
Consider `Nc1[nH]c(=O)ncc1F`, for which the Potency result in experiment [1], in experiment [2] and in experiment [5] was “inactive” throughout. Besides, in experiment [4], the outcome was inactive.
For `CCOC(=O)c1ccc(OC(=O)CCCCCN=C(N)N)cc1`, the Potency entry in experiment [1], in experiment [2] and in experiment [5] was “inactive” each time. Further, the outcome in experiment [3] and in experiment [4] was inactive.
`Cc1cccc(N(C)C(=S)Oc2ccc3ccccc3c2)c1`: the Potency result in experiment [1] and in experiment [2] was “inactive” throughout. The outcome in experiment [4] was inactive.
As to `COc1cnc(NS(=O)(=O)c2ccc(N)cc2)nc1`, the Potency entry in experiment [1], in experiment [2] and in experiment [5] was “inactive” in each case. The outcome in experiment [3] and in experiment [4] was inactive.
Consider `CN(C)CCc1c[nH]c2ccc(CS(=O)(=O)N3CCCC3)cc12`, for which the Potency entry in experiment [1] and in experiment [2] was “inactive” in each case. Moreover, the result in experiment [4] was inactive.
Turning to `COC(c1ccccc1)(c1ccccc1)[C@H](Oc1nc(C)cc(C)n1)C(=O)O`, the Potency result in experiment [1], in experiment [2] and in experiment [5] was “inactive” in each case. Besides, the compound was classed as inactive in experiment [3] and in experiment [4].
For `Cc1cc(NS(=O)(=O)c2ccc(N)cc2)no1`, the Potency entry in experiment [1] and in experiment [2] was “inactive” throughout. Further, the result in experiment [3] and in experiment [4] was inactive.
As to `CC(=O)[C@H]1CC[C@H]2[C@@H]3CC=C4C[C@@H](O)CC[C@]4(C)[C@H]3CC[C@]12C`, the Potency result in experiment [1] and in experiment [2] was “inactive” in each case. For the same compound, the result in experiment [4] was inactive.
Consider `CC(C)OC(=O)OCOP(=O)(CO[C@H](C)Cn1cnc2c(N)ncnc21)OCOC(=O)OC(C)C`, for which the Potency result in experiment [1], in experiment [2] and in experiment [5] was “inactive” in each case. In addition, the result in experiment [4] was inactive.
As to `CC(=O)Oc1ccccc1C(=O)Nc1ncc([N+](=O)[O-])s1`, the Potency entry in experiment [1], in experiment [2] and in experiment [5] was “inactive” throughout.
As to `C[C@@H](NCCCc1cccc(C(F)(F)F)c1)c1cccc2ccccc12`, the Potency entry in experiment [1] and in experiment [5] was “inactive” each time. The Potency in experiment [2] was 26.4 µM (active). The result in experiment [4] was inactive.
With `Clc1ccccc1CN1CCc2sccc2C1`, the Potency entry in experiment [1] is “inactive”. Also, the compound was called inactive in experiment [3] and in experiment [4].
As for `CCc1c2c(nc3ccc(OC(=O)N4CCC(N5CCCCC5)CC4)cc13)-c1cc3c(c(=O)n1C2)COC(=O)[C@]3(O)CC`, in experiment [1], the Potency is 5.73 µM (active). In experiment [4], the outcome was inactive.
`CCn1cc(C(=O)O)c(=O)c2cc(F)c(N3CCN(C)CC3)cc21`: the Potency entry in experiment [1] is “inactive”. Further, the outcome in experiment [3] and in experiment [4] was inactive.
Consider `CCCc1nc(C)c2c(=O)[nH]c(-c3cc(S(=O)(=O)N4CCN(CC)CC4)ccc3OCC)nn12`, for which the Potency entry in experiment [6], in experiment [7], in experiment [8], in experiment [2] and in experiment [5] was “inactive” in each case. Besides, the call in experiment [3] and in experiment [4] was inactive.
In the case of `O=C(O)c1cn(C2CC2)c2cc(N3CCNCC3)c(F)cc2c1=O`, the Potency result in experiment [7], in experiment [8] and in experiment [5] was “inactive” in each case. Further, the call in experiment [3] and in experiment [4] was inactive.
As to `Nc1ccc(S(=O)(=O)Nc2ccccn2)cc1`, the Potency entry in experiment [1], in experiment [2] and in experiment [5] was “inactive” throughout. Also, the result in experiment [4] was inactive.
